From PubChem BioAssay (EPA / NIEHS)
Results filed as inconclusive are left out. Calls of active or inactive are those of the source. How the source made its calls, unless noted: active means hit-call score of the fitted dose curve at least 0.9, where 1 is the maximum; inactive means score below 0.9.

Assays:
[1] = CEETOX_H295R_ANDR_noMTC: CeeTox H295R High-throughput Steroidogenesis Assay for Androstenedione (ANDR), maximum tolerated concentration (MTC) filtered results only (AID 2283915); details: actives raise or lower the signal
Protocol: (§1) CEETOX_H295R is a cell-based, multiplexed-readout assay that uses H295R, a human adrenal gland cell line, with measurements taken at 48 hours after chemical dosing in a 96-well plate.CEETOX_H295R_ANDR_noMTC is one of 12 assay component(s) measured or calculated from the CEETOX_H295R assay (11 hormones and 1 viability assay). It is designed to make measurements of hormone induction, a form of inducible reporter, as detected with absorbance signals by HPLC-MS-MS technology. The concentrations for these components have not been pre-filtered for the maximum tolerated concentration (MTC) based on the MTT assay (_noMTC).Data from the assay component CEETOX_H295R_ANDR_noMTC was analyzed into 1 assay endpoint. This assay endpoint, CEETOX_H295R_ANDR_noMTC, was analyzed with bidirectional fitting relative to DMSO as the negative control and baseline of activity. […]
(§2) Cell culture and media preparation procedures were conducted in accordance with OECD Test No. 456 guidelines, with minor modifications. […] For steroid quantification, media samples were shipped to OpAns, LLC (Durham, NC) on dry ice, and samples were thawed to room temperature prior to liquid-liquid extraction. […] Steroid hormones were separated by HPLC, eluted using a reverse phase C18 gradient with electrospray positive ionization, followed by quantification by tandem mass spectrometry (MS/MS). […]

[2] = CEETOX_H295R_CORTISOL_noMTC: CeeTox H295R High-throughput Steroidogenesis Assay for Cortisol, maximum tolerated concentration (MTC) filtered results only (AID 2283916); details: actives raise or lower the signal
In short: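 H295R adrenal cells were pre-stimulated 48 h with 10 uM forskolin, then exposed 48 h to test chemical in 0.1% DMSO. Medium cortisol was measured by MTBE extraction and HPLC-MS/MS; bidirectional fit versus DMSO, concentrations not MTC-filtered.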

[3] = CEETOX_H295R_CORTIC_noMTC: CeeTox H295R High-throughput Steroidogenesis Assay for Corticosterone (CORTIC), maximum tolerated concentration (MTC) filtered results only (AID 2283917); details: actives raise or lower the signal
In short: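 Forskolin-stimulated (10 uM, 48 h) H295R cells are dosed 48 h with chemical in DMSO (0.1% final); corticosterone change is quantified by HPLC-MS/MS and fitted bidirectionally against DMSO, unfiltered for MTT-derived MTC.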

[4] = CEETOX_H295R_DOC_noMTC: CeeTox H295R High-throughput Steroidogenesis Assay for DOC, maximum tolerated concentration (MTC) filtered results only (AID 2283918); details: actives raise or lower the signal
In short: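 H295R cells prestimulated 48 h with 10 uM forskolin, then exposed 48 h to test chemical (0.1% DMSO final). Medium 11-deoxycorticosterone extracted with MTBE, quantified by HPLC-MS/MS; bidirectional fit versus DMSO, concentrations not MTC-filtered.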

[5] = CEETOX_H295R_PROG_noMTC: CeeTox H295R High-throughput Steroidogenesis Assay for Progesterone (PROG), maximum tolerated concentration (MTC) filtered results only (AID 2283920); details: actives raise or lower the signal
In short: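 Progesterone synthesis in the human adrenal line H295R is measured by HPLC-MS/MS after 48 h chemical exposure following 48 h forskolin (10 uM) stimulation. Activity in either direction is fitted relative to DMSO.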

[6] = CEETOX_H295R_TESTO_noMTC: CeeTox H295R High-throughput Steroidogenesis Assay for Testosterone (TESTO), maximum tolerated concentration (MTC) filtered results only (AID 2283924); details: actives raise or lower the signal
In short: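 Medium testosterone, measured by HPLC-MS/MS after liquid-liquid extraction, was fitted in both directions relative to DMSO without MTC filtering. Adrenal H295R cells received 48 h chemical exposure (0.1% DMSO final) after 48 h forskolin (10 uM) prestimulation; viability by MTT.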

[7] = CEETOX_H295R_ESTRADIOL_noMTC: CeeTox H295R High-throughput Steroidogenesis Assay for Estradiol, maximum tolerated concentration (MTC) filtered results only (AID 2283919); details: actives raise or lower the signal
In short: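 Readout: dansyl-derivatized estradiol quantified by LC-MS/MS in medium from H295R cells dosed 48 h (0.1% DMSO) following 48 h forskolin (10 uM) prestimulation. Gain or loss of signal fitted against DMSO; no MTC filtering applied.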

[8] = CEETOX_H295R_ESTRONE_noMTC: CeeTox H295R High-throughput Steroidogenesis Assay for Estrone, maximum tolerated concentration (MTC) filtered results only (AID 2283921); details: actives raise or lower the signal
Protocol: as §1, with “plate.CEETOX_H295R_ESTRONE_noMTC” for “plate.CEETOX_H295R_ANDR_noMTC”, “CEETOX_H295R_ESTRONE_noMTC” for “CEETOX_H295R_ANDR_noMTC”, “CEETOX_H295R_ESTRONE_noMTC,” for “CEETOX_H295R_ANDR_noMTC,”
as §2

PGR (gene 5241) = PGR (gene 5241) (UniProt P06401); assay: TOX21_PR_BLA_Followup_Antagonist_ratio: Tox21 HEK293 Progesterone Receptor (PR) Antagonism Beta-lactamase Follow-Up Assay, Ratio (AID 2283934; active means hit-call score of the fitted dose curve at least 0.9, where 1 is the maximum;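 further: PR-UAS-bla HEK293T cells stimulated with 1 nM R5020 agonist for 16 hr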)
In short: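 Cells are plated, rested 6 hr, then dosed with test compound in DMSO and challenged with 1 nM promegestone. After 16 hr incubation, substrate loading for 2 h at room temperature precedes fluorescence reading; viability is measured in the same wells.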

[9] = TOX21_PR_BLA_Followup_Agonist_viability: Viability Assessment in the Tox21 HEK293 Progesterone Receptor (PR) Agonism Beta-lactamase Follow-Up Assay (AID 2283935; active means hit-call score of the fitted dose curve at least 0.9, where 1 is the maximum;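 further: signal loss means lower viability so actives are cytotoxic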)
In short: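 Cells were plated in medium with 2% charcoal-stripped FBS and rested 6 hr. Compounds in DMSO were then added for 16 hr at 37C, followed by the FRET substrate step and CellTiter-Glo luminescence after 30 min.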

Measured: AC50

Sequence of PGR (gene 5241) (P06401 whole entry, looked up): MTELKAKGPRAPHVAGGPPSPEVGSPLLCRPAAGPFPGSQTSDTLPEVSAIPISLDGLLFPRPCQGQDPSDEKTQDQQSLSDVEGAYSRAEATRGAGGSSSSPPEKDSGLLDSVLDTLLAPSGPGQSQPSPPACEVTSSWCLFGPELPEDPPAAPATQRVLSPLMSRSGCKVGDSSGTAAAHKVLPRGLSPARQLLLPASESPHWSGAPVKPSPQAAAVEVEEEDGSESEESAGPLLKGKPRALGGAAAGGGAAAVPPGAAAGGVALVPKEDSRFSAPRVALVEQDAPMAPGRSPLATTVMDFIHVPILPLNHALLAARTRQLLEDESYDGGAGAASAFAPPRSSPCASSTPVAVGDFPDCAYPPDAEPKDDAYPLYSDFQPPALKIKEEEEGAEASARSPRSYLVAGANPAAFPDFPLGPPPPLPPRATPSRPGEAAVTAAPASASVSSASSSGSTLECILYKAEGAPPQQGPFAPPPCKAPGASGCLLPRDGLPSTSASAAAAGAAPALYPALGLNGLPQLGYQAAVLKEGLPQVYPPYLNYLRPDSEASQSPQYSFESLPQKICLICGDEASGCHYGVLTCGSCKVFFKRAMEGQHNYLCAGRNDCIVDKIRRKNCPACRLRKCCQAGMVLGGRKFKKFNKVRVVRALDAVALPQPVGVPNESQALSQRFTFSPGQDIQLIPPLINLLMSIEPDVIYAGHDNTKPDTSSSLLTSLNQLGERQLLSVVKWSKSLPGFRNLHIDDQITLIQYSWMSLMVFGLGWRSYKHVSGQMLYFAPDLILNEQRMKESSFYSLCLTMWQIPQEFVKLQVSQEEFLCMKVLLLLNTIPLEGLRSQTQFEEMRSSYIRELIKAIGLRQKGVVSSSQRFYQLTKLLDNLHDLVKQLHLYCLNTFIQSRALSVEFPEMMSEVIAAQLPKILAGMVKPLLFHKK

O=C(Oc1ccccc1)c1cccc(C(=O)Oc2ccccc2)c1
inactive: [1] | [2] | [3] | [4] | [5] | [6]

Nc1nc(=S)c2[nH]cnc2[nH]1
active: [1] 77 µM | [2] 37 µM | [3] 33.3 µM | [4] 35.4 µM | [5] 78.8 µM | [6] 74.5 µM
inactive: [7] | [8]

CC(=O)[C@@]1(O)CC[C@H]2[C@@H]3CCC4=CC(=O)CC[C@]4(C)[C@H]3CC[C@@]21C
inactive: PGR (gene 5241) | [9]

C=CCc1ccc(OC)c(OC)c1
inactive: [2] | [3] | [4]

NC(=Nc1ccccc1)Nc1ccccc1
inactive: [7] | [5] | [8]
active: [2] 44.4 µM | [3] 39.1 µM | [4] 50 µM
